The subject of assay [1] is Plasmodium falciparum Sir2 (PF13_0152, Sir2A). As to the kind of experiment: pfSir2 binders on small-molecule microarrays, primary screen, biochemical, small-molecule microarray, 635 nm fluorescence (AID 1098).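 Also: score merges spot fluorescence intensity with its signal-to-noise ratio.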 As to conditions: small-molecule microarray binding, fluorescence 635 nm; higher = more signal.
Assay [2] can be described thus: small-molecule microarray binders of probe aDKK1, primary screen, biochemical, biotinylated probe, 635/667 nm fluorescence (AID 1099).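 Also: score merges 667nm spot fluorescence with signal to noise across triplicate slides; reference of the scale not given here.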 The conditions noted are these: higher = more signal.
The nature of assay [3]: small-molecule microarray binders of probe aCHRDL2, primary screen, biochemical, biotinylated probe, 635/667 nm fluorescence (AID 1100). The conditions noted are these: higher = more signal.
Assay [4] in a line: splicing luciferase reporter signal modulators, primary screen, spliceosome inhibition project, cell-based, HEK293, splice +/- reporter (AID 1101).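 Also: HEK293 cells carrying a splicing-competent luciferase reporter gene; test concentration not given here.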 As to conditions: luminescence, 24 h, higher = more signal, called active from +8 up or from −8 down.
In assay [5] the target is Fibroblast growth factor 10 (Homo sapiens) (UniProt O15520). The assay is described as follows: FGF10 binders on small-molecule microarrays, primary screen, biochemical, small-molecule microarray, 635 nm fluorescence (AID 1102). The conditions noted are these: FGF10 binding, fluorescence 635 nm, higher = more signal.
The test system of assay [6] is glycogen synthase kinase-3 (GSK3A per assay name; protocol says GSK3B). As to the kind of experiment: GSK3 binders on small-molecule microarrays, primary screen, biochemical, small-molecule microarray, 635 nm fluorescence, GSK3A (AID 1103). Also: the record names both GSK3A and GSK3B. The conditions noted are these: small-molecule microarray binding, fluorescence 635 nm; higher = more signal.
Assay [7] has as its target Epidermal growth factor receptor (Homo sapiens) (UniProt P00533). The assay is described as follows: EGFR binders on small-molecule microarrays, primary screen, biochemical, small-molecule microarray, 635 nm fluorescence (AID 1104).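 Also: score merges 667 nm emission intensity with spot signal to noise over triplicate slides.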 As to conditions: EGFR binding, higher = more signal.
The target of assay [8] is Follistatin-related protein 3 (Homo sapiens) (UniProt O95633). As to the kind of experiment: FSTL3 binders on small-molecule microarrays, primary screen, biochemical, small-molecule microarray, 635 nm fluorescence (AID 1105).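 Also: score merges emission near 667 nm and signal to noise per printed spot across three slides.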 The conditions noted are these: FSTL3 binding, higher = more signal.
Assay [9] has as its target Dickkopf-related protein 1 (Homo sapiens) (UniProt O94907). The assay is described as follows: DKK1 binders on small-molecule microarrays, primary screen, biochemical, small-molecule microarray, 635 nm fluorescence scan (AID 1106).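 Also: score merges emission near 667 nm with signal to noise over three replicate slides.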 The conditions noted are these: DKK1 binding, higher = more signal.
Assay [10] deals with Inhibin beta A chain (activin A). The assay is described as follows: INHBA (activin A) binders on microarrays, primary screen, biochemical, small-molecule microarray, 635 nm fluorescence scan (AID 1107).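 Also: mouse activin A protein probed at 4.33 µg/mL on printed slides; score merges bound-protein fluorescence near 667 nm with spot signal-to-noise.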 As to conditions: small-molecule microarray binding, higher = more signal.

SMILES strings stand for the structures. Active and inactive are the calls of the source.

Follistatin-related protein 3 (Homo sapiens), sequence (O95633 whole entry, looked up): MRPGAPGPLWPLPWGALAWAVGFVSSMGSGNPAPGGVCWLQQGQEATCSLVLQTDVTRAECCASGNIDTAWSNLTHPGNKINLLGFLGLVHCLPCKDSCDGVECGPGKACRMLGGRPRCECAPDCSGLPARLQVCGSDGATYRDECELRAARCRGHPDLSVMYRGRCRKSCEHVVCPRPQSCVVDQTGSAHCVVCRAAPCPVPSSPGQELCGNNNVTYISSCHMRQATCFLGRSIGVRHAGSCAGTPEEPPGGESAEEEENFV
Epidermal growth factor receptor (Homo sapiens), sequence (P00533 whole entry, looked up): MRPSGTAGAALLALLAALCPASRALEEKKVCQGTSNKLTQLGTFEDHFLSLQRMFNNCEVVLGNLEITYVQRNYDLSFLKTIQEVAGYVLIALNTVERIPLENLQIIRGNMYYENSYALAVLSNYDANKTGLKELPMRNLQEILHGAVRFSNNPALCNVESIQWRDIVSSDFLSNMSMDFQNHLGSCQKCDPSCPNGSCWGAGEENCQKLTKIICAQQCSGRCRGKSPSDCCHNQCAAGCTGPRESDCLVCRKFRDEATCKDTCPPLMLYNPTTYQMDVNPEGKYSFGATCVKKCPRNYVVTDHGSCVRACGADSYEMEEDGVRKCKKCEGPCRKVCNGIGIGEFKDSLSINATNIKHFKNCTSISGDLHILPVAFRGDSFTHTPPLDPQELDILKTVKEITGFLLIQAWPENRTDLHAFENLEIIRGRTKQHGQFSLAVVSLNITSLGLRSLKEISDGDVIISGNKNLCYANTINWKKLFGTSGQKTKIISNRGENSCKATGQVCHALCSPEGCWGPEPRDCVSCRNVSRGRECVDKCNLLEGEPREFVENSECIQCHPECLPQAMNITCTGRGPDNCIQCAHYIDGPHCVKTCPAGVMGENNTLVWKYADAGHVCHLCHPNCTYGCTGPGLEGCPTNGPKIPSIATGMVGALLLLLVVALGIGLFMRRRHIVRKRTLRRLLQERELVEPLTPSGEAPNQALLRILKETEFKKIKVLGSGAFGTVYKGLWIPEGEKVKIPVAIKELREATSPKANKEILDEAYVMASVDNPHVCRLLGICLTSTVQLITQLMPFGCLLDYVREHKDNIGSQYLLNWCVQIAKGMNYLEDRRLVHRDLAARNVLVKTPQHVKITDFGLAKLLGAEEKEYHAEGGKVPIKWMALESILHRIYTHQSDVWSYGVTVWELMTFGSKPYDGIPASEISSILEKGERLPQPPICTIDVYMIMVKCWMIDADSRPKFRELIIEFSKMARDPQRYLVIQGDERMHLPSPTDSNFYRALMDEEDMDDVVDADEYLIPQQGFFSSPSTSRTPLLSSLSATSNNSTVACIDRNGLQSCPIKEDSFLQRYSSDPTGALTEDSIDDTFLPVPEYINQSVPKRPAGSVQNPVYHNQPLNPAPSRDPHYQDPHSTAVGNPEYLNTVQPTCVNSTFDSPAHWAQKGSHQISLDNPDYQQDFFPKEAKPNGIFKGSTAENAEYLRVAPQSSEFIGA
Fibroblast growth factor 10 (Homo sapiens), sequence (O15520 whole entry, looked up): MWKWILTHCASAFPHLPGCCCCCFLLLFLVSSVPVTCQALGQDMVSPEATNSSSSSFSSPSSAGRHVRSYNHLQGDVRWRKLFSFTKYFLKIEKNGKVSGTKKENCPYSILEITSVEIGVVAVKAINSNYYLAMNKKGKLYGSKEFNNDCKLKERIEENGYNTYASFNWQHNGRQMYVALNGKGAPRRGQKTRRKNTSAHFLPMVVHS
Dickkopf-related protein 1 (Homo sapiens), sequence (O94907 whole entry, looked up): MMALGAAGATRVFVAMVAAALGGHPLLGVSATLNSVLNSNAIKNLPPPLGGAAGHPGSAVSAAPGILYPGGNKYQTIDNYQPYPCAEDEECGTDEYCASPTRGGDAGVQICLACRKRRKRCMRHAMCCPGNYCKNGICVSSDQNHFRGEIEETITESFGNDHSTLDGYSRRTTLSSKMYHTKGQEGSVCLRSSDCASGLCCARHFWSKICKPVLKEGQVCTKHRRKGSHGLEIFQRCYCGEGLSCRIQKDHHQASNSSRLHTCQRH

As to `CS(=O)(=O)CCOC(=O)C1=CC(CCCO)=CC(c2ccc(CN3CCCC3)cc2)N(Cc2cc3c(cc2Br)OCO3)C=C1C(=O)OCCS(C)(=O)=O` (stereo not given), the composite z-score was determined as 1.52 in assay [1]; 0.525 in assay [2]; 0.555 in [3]; 1.2 in assay [5]; 1.27 in assay [6]; 0.422 in [7]. For the same molecule, the composite z-score was 0.634 in assay [8], 0.232 in assay [9] and 1.29 in assay [10]. The z-score in [4] is -0.9 (inactive).
Turning to `CN1C(=O)C2C=CC(C(O)c3ccc(-c4ccccc4)s3)N(N(c3ccccc3)c3ccccc3)C2C1=O` (stereo not given), the composite z-score in assay [1] is 0.61; in assay [2] it was 0.818; in assay [3], 0.798; in assay [5], 0.186; in [6], 0.724; in assay [7], -0.0198. Further, the figures for the composite z-score in assay [8], in assay [9] and in assay [10] were 0.338, 0.0129 and 1.18, respectively. The z-score in [4] was 0.214 (inactive).
`COc1ccc(CCN2C(=O)[C@@]3(Cc4ccccc42)c2ccccc2C(=O)N(Cc2ccccc2C(F)(F)F)[C@H]3c2ccc(CO)cc2)cc1`: the composite z-score in assay [1] is 0.516; in assay [2], -0.19; in assay [3], -0.537; in [5], 0.167; in assay [6], 0.441; in assay [7] it was 0.0283. Moreover, the composite z-score in [8] worked out at 0.425; in assay [9], 0.622; in assay [10], 0.717. Also, the z-score in [4] is -0.856 (inactive).
Regarding `Cc1ccc(S[C@]2(C(=O)NC(C)C)CC(=O)N(Cc3ccccc3Cl)[C@@H]2c2ccc(CO)cc2I)cc1`, the composite z-score in [1] is 1; in assay [2], 0.0056; in [3] it was 1.07; in [5], -1.05; in [6], -0.26; in assay [7] it was -1.51. The composite z-score in assay [8] was -0.674; in [9] it was -1.39; in assay [10], 0.762. Further, in assay [4], the z-score was 0.0132 (inactive).
For `CC(C)OC(=O)C=C1C[C@@H](c2ccccc2C(F)(F)F)O[C@@H](c2ccccc2C(F)(F)F)O1`, the composite z-score in assay [1] is 0.192; in assay [2], -0.0017; in assay [3] it was 0.0563; in assay [5] it was 0.417; in assay [6] it was 0.163; in assay [7], 0.337. Further, the figures for the composite z-score in [8], in assay [9] and in [10] were 0.332, 0.25 and 0.266, respectively. Besides, the z-score in [4] is -0.723 (inactive).
As to `COC(=O)[C@@]1(Cc2ccccc2)[C@H]2c3cc(C(=O)N4CCCC4)n(Cc4cccc5ccccc45)c3C[C@H]2CN1C(=O)c1ccccc1`, the composite z-score in assay [1] was 0.473; in assay [2], 2.15; in assay [3], 1.44; in assay [5] it was 0.664; in [6] it was -0.348; in assay [7], 0.0512. The composite z-score in assay [8] was 0.272; in [9] it was -0.922; in [10], 1.07. In addition, the z-score in assay [4] was -1.33 (inactive).
Turning to `C=CCOC(=O)[C@H]1[C@@H]2C(=O)O[C@@H](c3ccccc3)[C@@H](c3ccccc3)N2[C@@H](c2ccc(OCCOC(=O)[C@@H]3C[C@@H]4C(=O)N[C@@H](CCCC[N+](C)(C)C)C(=O)N4[C@@H]3c3ccc(O)cc3)cc2)[C@]12C(=O)Nc1ccccc12`, the composite z-score was 1.05 in assay [1]; 0.415 in assay [2]; -0.372 in assay [3]; 0.805 in assay [5]; 1.3 in [6]; 0.383 in assay [7]. The composite z-score in assay [8] was 1.24; in assay [9], 0.716; in assay [10] it was -0.0117. In addition, in assay [4], the z-score is -0.794 (inactive).
Regarding `COC(=O)[C@@]1(Cc2ccc(F)cc2)[C@H]2c3cc(C(=O)N4CCCC4)n(Cc4ccc(C)o4)c3C[C@H]2CN1C(=O)c1ccccc1`, the composite z-score in assay [1] is 1.55; in [2], 0.72; in assay [3], 1.02; in assay [5], 1.08; in [6], 0.899; in [7] it was 0.0358. The composite z-score was 0.596 in assay [8], -0.177 in [9] and 0.87 in assay [10]. In [4], the z-score is 3.29 (inactive).
Consider `C=C(CCCC)/C(=C/C[C@@H](OC(C)=O)c1ccccc1OCCO)c1cnc2ccccc2c1`, for which the composite z-score was 0.561 in assay [1]; 0.149 in [2]; 0.12 in [3]; 0.732 in assay [5]; 0.21 in [6]; -0.321 in [7]. For the same molecule, the results for the composite z-score in assay [8], in [9] and in [10] were 0.417, -0.0491 and 1.33, respectively. Also, in assay [4], the z-score was -0.397 (inactive).
On to `CCOC(=O)C[C@H]1[C@H](OC(=O)c2cc3ccccc3oc2=O)[C@@H](NC(=O)C2CCCCC2)c2cc(OCCCO)ccc2N1C(=O)c1ccccc1`, for which the composite z-score in assay [1] was 0.784; in [2], -0.23; in assay [3], -0.377; in assay [5], 0.995; in assay [6], 0.692; in assay [7], 0.593. In addition, the composite z-score stood at 0.708 in [8], 0.5 in assay [9] and 0.707 in [10]. For the same molecule, in assay [4], the z-score was -1.45 (inactive).
As for `CCCCC(=C=CC[C@@H](O)c1ccccc1OCCO)CCO`, the composite z-score in [1] was -0.189; in [2], 0.0035; in [3], 0.001; in assay [5], 0.209; in assay [6], -1.3; in assay [7] it was -0.903. Also, the figures for the composite z-score in assay [8], in [9] and in assay [10] were -0.375, -0.382 and 0.857, respectively. In addition, the z-score in assay [4] is 0.579 (inactive).
With `COCCOC(=O)N1C(=O)[C@@]2(c3cc(C#CCCO)ccc31)[C@H](C(=O)N1CCN(c3ncccn3)CC1)[C@H]1C(=O)O[C@H](c3ccccc3)[C@H](c3ccccc3)N1[C@@H]2c1ccccc1OCCO`, the composite z-score in assay [1] is 0.748; in assay [2], 0.293; in assay [3], -0.0474; in [5], 0.727; in assay [6], 1.26; in assay [7] it was 0.688. For the same molecule, the composite z-score worked out at 0.751 in assay [8], 0.547 in assay [9] and 0.487 in assay [10]. Besides, in assay [4], the z-score is -0.32 (inactive).
Regarding `C[C@@H]1ON(c2cccc(C(=O)OC(C)(C)C)c2)[C@H](c2ccc(Br)cc2)[C@H]1C(=O)N1C(=O)OC[C@H]1Cc1ccccc1`, the composite z-score in assay [1] is 0.801; in [2] it was -0.155; in assay [3], -0.319; in [5], 1.15; in assay [6], 0.962; in assay [7], 0.51. Moreover, the composite z-score in assay [8] turned out to be 1.03; in [9], 0.693; in assay [10], 0.272. The z-score in [4] was -0.0916 (inactive).
Regarding `CCCCc1cn(C[C@H](Cc2ccccc2)NC(=O)N[C@H](CO)CCc2oc(C(C)=O)c(C(=O)OC)c2C(=O)OC)nn1`, the composite z-score in assay [1] is 0.595; in assay [2], -0.164; in [3], -0.22; in assay [5], 1.04; in assay [6], 1.02; in assay [7] it was 0.717. Also, the results for the composite z-score in assay [8], in assay [9] and in [10] were 1.4, 0.485 and -0.0075, respectively. Besides, in assay [4], the z-score was -0.949 (inactive).
As for `CN1C(=O)C2C=CC(C(O)C3CCCCC3)N(Nc3ccc([N+](=O)[O-])cc3[N+](=O)[O-])C2C1=O` (stereo not given), the composite z-score in assay [1] came out at 0.912; in assay [2], 0.778; in assay [3], 0.906; in [5], 0.911; in assay [6], 0.323; in assay [7], 0.374. In addition, the composite z-score in assay [8] is 1.29; in assay [9], -0.33; in assay [10], 0.738. Besides, in [4], the z-score was 1.84 (inactive).
